From ChEMBL document CHEMBL3988442, “University of Dundee, Small-Polar-MMV Screening Library” (2021) come the findings set out here.

SMILES strings stand for the structures. For some assays here: Potency and affinity values are given separately.

Common to all, as to set-up: scale not given: direction of the effect not stated beside the values
Test [1] has as its target Protein translocase subunit SecA (Escherichia coli (strain K12)) (UniProt P10408). Description: Assay to Identify E. coli SecA ATPase Inhibitors. Format: functional. As to conditions: 30 µM.
In test [2] the target is T1, Ubiquitin-activating enzyme e1, putative (Leishmania donovani (strain BPK282A1)) (UniProt E9BSI1).
T1 sequence (whole entry): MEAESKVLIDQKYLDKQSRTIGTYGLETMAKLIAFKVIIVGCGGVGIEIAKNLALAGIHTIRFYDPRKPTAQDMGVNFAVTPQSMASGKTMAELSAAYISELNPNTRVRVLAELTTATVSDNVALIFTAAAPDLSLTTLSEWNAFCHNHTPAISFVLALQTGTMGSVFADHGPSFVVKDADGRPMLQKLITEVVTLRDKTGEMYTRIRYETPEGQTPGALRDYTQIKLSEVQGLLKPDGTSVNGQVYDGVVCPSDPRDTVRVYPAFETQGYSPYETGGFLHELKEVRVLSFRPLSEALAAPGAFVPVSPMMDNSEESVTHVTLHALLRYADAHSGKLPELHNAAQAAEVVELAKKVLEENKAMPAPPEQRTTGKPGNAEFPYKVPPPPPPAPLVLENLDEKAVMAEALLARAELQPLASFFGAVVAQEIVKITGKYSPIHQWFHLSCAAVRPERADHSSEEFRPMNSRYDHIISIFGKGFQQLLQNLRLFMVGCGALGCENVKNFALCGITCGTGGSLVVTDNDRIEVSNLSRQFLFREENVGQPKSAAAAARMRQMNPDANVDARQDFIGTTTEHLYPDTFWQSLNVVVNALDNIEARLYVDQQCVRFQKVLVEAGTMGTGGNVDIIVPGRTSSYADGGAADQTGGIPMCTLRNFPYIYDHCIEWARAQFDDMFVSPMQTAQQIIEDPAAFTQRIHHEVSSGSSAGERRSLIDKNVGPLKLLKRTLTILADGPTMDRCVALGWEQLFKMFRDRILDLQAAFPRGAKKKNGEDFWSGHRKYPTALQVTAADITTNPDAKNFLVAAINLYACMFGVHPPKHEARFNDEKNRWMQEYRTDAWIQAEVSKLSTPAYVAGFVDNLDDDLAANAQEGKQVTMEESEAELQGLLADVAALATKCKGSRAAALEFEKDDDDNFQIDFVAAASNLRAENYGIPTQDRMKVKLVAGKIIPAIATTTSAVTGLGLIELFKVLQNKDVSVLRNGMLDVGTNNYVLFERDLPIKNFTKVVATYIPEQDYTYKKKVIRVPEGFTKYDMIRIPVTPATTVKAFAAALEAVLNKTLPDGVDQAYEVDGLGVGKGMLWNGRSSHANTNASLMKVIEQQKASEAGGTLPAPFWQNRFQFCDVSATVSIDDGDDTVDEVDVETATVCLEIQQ
Description: Leishmania donovani Ubiquitin Activating Enzyme (LdE1). Format: functional. As to conditions: 30 µM.

Test [3] addresses AMP-activated protein kinase, AMPK (Homo sapiens) (UniProt P54646+O43741+P54619+Q9UGJ0+Q9Y478+Q13131+Q9UGI9). Description: AMP-dependent Kinase enzyme assay. An in vitro enzyme assay that detects ADP turnover that is directly proportional to AMPK activity. This uses naive AMPK that is activated during the assay with MK-8722. Format: functional. Conditions: 30 µM.
The target in test [4] is Sialic acid-binding Ig-like lectin 9 (Homo sapiens) (UniProt Q9Y336). Description: Hs-Siglec9 ALPHAscreen SOP 20170721. As to conditions: 10 µM. On the technique in general: Alpha assays give light when donor and acceptor beads are brought close together.
Test [5] has as its system Trypanosoma cruzi. Description: Trypanosoma cruzi phosphomannomutase and mannose-1-phosphate guanylyltransferase assay. Conditions: 10 µM. Format: functional.
Test [6] deals with T2, Arginase-2, mitochondrial (Homo sapiens) (UniProt P78540).
T2 sequence (whole entry): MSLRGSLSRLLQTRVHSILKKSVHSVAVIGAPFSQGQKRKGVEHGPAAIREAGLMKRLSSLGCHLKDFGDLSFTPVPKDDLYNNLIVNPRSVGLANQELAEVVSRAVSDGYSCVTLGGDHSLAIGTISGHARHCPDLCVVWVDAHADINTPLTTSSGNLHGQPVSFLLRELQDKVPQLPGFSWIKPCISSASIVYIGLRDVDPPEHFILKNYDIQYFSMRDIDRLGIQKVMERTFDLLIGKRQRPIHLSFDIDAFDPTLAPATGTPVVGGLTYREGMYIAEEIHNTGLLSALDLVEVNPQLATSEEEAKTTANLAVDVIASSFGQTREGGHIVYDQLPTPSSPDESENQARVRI
Description: in vitro enzyme assay to detect the production of urea directly proportional to the activity of Arginase II. Note: in the data most compounds retested in dose-response had high values. Format: functional. As to conditions: 33.3 µM.

Test [7] deals with T3, Proteasome subunit beta (Trypanosoma cruzi) (UniProt O96673).
T3 sequence (whole entry): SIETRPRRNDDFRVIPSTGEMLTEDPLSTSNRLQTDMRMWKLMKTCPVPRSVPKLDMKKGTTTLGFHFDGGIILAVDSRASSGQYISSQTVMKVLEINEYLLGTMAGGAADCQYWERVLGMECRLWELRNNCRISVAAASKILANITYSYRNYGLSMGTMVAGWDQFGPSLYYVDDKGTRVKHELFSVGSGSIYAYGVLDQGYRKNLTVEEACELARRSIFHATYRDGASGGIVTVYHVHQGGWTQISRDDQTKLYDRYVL
Nature of the test: Trypanosoma cruzi proteasome chymotrypsin-like activity (TcProtChymo) assay. Note: in the data most compounds retested in dose-response had high values. Format: functional. As to conditions: 9.37 µM.

The species entered for test [8] is Homo sapiens. Description: To identify inhibition of the IFN signalling (Jak-Stat) pathway via expression of an eGFP reporter gene under the control of an IFN-stimulated response element (ISRE) containing MxA promoter. Format: functional. As to conditions: 30 µM. On the technique in general: A reporter such as luciferase makes a cellular process visible.
Test [9] deals with T4, Tyrosyl-tRNA synthetase, putative (Trypanosoma cruzi (strain CL Brener)) (UniProt Q4DSP6).
T4 sequence (whole entry): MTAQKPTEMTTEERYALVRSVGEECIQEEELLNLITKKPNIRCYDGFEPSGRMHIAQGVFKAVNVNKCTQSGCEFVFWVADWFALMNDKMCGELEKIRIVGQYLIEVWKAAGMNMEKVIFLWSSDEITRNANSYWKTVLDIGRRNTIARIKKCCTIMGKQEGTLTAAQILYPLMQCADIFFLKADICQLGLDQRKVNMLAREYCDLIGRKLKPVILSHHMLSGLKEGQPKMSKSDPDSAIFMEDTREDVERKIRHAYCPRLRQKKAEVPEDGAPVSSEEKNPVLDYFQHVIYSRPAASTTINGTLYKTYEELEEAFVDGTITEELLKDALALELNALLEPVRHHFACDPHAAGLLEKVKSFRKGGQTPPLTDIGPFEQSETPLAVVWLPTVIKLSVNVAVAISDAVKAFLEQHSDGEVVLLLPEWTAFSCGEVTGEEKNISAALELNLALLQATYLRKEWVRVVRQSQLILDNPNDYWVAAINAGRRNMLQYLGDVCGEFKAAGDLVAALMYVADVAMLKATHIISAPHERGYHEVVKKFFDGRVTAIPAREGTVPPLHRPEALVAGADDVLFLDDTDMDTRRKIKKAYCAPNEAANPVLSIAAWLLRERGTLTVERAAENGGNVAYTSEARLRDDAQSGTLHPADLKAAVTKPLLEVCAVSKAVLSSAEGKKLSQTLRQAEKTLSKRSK
Description: Trypanosoma cruzi tyrosyl tRNA synthetase (TcYRS) _High Tyrosine SOP. Note: in the data most compounds retested in dose-response had high values. Format: functional. As to conditions: 30 µM.

In test [10] the target is T4, Tyrosyl-tRNA synthetase, putative (Trypanosoma cruzi (strain CL Brener)). Description: Trypanosoma cruzi tyrosyl tRNA synthetase (TcYRS) SOP. As to conditions: 30 µM. Format: functional.
Test [11] concerns the target Chromo domain-containing protein 1 (Saccharomyces cerevisiae (strain ATCC 204508 / S288c) (Baker's yeast)) (UniProt P32657). Nature of the test: ScCHD-1 Enzyme Inhibition Assay. Note: in the data most compounds retested in dose-response had high values. It counts as functional. As to conditions: 30 µM.

Sequence of Protein translocase subunit SecA (Escherichia coli (strain K12)) (P10408 whole entry): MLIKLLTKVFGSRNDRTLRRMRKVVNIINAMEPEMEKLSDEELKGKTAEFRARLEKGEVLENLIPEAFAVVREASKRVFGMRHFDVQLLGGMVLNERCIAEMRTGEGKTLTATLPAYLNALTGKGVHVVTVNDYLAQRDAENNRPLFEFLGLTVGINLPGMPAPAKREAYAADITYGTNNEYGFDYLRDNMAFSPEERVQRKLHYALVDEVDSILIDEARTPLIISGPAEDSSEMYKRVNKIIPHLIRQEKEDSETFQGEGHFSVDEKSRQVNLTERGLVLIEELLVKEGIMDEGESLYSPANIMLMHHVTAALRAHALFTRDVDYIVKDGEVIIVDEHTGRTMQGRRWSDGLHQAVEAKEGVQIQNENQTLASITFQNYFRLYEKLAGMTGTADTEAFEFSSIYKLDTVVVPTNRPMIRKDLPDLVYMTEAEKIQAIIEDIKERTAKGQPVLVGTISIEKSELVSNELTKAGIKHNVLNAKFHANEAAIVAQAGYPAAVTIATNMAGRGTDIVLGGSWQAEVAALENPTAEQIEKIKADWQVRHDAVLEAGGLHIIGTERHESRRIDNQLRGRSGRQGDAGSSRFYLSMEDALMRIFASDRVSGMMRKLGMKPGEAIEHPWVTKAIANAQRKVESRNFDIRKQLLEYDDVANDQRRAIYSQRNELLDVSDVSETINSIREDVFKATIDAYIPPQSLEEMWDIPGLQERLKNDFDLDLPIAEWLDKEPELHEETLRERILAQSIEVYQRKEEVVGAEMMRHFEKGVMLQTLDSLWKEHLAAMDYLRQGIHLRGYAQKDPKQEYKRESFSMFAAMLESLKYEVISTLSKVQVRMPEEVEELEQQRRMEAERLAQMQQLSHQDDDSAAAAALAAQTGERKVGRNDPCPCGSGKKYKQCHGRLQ
Sequence of Sialic acid-binding Ig-like lectin 9 (Homo sapiens) (Q9Y336 whole entry): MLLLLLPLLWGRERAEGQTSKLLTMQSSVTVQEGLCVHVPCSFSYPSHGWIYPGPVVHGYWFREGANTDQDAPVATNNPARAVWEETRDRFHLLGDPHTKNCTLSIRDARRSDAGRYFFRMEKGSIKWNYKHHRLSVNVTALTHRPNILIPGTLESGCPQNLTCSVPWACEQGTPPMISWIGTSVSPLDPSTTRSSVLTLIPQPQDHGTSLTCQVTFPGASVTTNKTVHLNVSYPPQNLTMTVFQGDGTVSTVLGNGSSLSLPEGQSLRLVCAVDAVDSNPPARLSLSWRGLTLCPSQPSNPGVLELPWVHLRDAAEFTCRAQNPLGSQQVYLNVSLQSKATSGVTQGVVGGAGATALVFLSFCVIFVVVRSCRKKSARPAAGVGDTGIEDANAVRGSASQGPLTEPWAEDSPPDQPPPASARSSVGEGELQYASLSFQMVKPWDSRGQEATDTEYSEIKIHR
Sequence of Chromo domain-containing protein 1 (Saccharomyces cerevisiae (strain ATCC 204508 / S288c) (Baker's yeast)) (P32657 whole entry, the tested form may be a part): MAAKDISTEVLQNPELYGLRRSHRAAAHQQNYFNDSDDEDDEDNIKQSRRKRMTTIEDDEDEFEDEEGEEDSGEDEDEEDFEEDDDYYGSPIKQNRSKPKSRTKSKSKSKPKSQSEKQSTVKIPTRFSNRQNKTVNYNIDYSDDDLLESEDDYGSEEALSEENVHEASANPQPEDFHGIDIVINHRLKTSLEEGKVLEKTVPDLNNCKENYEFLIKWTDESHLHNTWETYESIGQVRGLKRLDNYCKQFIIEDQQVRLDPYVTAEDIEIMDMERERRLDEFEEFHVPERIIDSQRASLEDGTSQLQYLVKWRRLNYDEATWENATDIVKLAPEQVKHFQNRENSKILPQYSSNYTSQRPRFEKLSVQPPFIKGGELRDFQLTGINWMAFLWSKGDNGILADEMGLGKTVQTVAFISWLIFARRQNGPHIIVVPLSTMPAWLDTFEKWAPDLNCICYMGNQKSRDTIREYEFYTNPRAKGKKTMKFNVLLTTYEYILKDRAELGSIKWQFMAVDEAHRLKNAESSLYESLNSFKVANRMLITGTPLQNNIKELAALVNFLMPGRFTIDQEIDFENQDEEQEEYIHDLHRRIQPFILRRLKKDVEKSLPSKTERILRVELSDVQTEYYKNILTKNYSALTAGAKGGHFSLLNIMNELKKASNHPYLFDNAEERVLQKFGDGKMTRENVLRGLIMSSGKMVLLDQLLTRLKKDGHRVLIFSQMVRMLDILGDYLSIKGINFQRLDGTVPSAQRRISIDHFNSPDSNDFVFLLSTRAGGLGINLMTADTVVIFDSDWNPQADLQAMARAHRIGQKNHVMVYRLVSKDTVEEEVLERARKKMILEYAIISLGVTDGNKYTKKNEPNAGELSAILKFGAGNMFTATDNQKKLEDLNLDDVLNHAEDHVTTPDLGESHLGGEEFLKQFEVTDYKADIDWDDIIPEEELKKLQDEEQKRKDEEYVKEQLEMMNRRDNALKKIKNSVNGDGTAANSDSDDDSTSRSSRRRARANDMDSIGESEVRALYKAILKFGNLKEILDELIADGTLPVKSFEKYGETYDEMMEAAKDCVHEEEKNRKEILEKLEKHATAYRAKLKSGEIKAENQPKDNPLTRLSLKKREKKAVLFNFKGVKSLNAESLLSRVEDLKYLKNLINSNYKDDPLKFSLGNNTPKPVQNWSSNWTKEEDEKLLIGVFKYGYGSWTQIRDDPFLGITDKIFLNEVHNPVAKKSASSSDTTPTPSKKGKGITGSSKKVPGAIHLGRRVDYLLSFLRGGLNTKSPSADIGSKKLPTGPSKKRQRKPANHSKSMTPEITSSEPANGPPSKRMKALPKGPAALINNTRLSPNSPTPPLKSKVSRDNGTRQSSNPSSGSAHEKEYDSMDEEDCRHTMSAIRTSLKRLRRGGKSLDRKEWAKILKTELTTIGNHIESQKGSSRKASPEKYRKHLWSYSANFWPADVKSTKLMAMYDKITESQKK

Take `COc1ccc(NC(=O)C(c2cccc(F)c2)N2CCOCC2)cc1` (stereo not given): the Percent Effect in test [1] was -1.48%; in [2], 0%; in test [3], 4.04%; in test [4], 2.98%; in test [5], -5.75%; in test [6], 3.55%. The Percent Effect in test [7] was 13.5%; in [8] it was 0.224%; in [9], 6.38%; in test [10], 10.4%; in test [11], -3.15%.
For `O=c1cc2c(nn1CN1CCN(c3cccc(Cl)c3)CC1)CCC2`, the Percent Effect is -3.06% in test [1]; 6.67% in test [2]; 0.948% in test [3]; 5.21% in test [4]; 0.589% in test [5]; -6.87% in [6]. Further, the Percent Effect in [7] is 19%; in [8], 4.05%; in [9], 6.35%; in test [10], 12.8%; in test [11] it was -2.65%.
For `Cc1ccc(C(=O)N2CCC3(CCC(=O)N(CC(N)=O)C3)CC2)c(O)c1`, the Percent Effect is 1.03% in [1]; 4.17% in [2]; -0.266% in test [3]; -3.34% in test [4]; -2.82% in [5]; -2.65% in test [6]. In addition, the Percent Effect in [7] is 14.2%; in [8], -6.14%; in test [9], 3.16%; in test [10], 5.13%; in test [11], -3%.
As for `Cc1noc([C@@]23CCO[C@@H]2CCN(C(=O)C2CCOCC2)C3)n1`, the Percent Effect in test [1] was -0.432%; in [2] it was 10.7%; in test [3], 2.61%; in test [4], -3.48%; in test [5], -1.54%; in test [6] it was -51.8%. Besides, the Percent Effect in [7] is 13.2%; in test [8], -1.95%; in [9], 7.29%; in test [10], 20%; in test [11] it was -7.84%.
Turning to `COc1ccc([C@@H]2CN(C(=O)CCC(F)(F)F)C[C@H]2NC(C)=O)cc1`, the Percent Effect in test [1] is -3.18%; in test [2], 2.67%; in test [3], 0.154%; in [4], -0.127%; in test [5], -2.63%; in test [6], 2.6%. Also, the Percent Effect is 16.7% in test [7]; 1.55% in test [8]; 6.01% in test [9]; 8.64% in [10]; -6.25% in test [11].
As for `O=C1N(c2ccccc2)Cc2nc(=O)[nH]n21`, the Percent Effect in test [1] is -6.16%; in [2] it was 9.33%; in test [3] it was -6.52%; in test [4], 1.33%; in test [5], 1.38%; in [6] it was -3.35%. For the same compound, the Percent Effect in test [7] was 12.2%; in [8], 8.42%; in test [9], 4.23%; in test [10], 10.3%; in test [11], -10.1%.
As for `c1cnc(N2CCOC3(CCN(CC4CCCCC4)CC3)C2)nc1`, the Percent Effect in [1] was 0.617%; in test [2] it was 13.3%; in [3], 14.1%; in test [4] it was -0.802%; in test [5], -5.12%; in test [6], -2.1%. Besides, the Percent Effect is 14.7% in test [7]; 10.1% in test [8]; 5.32% in test [9]; 11.5% in test [10]; -3.47% in [11].
As to `O=C(C1CCS(=O)(=O)C1)N1CCN(c2cnccn2)CC1` (stereo not given), the Percent Effect in test [1] is -5.3%; in test [2] it was 16.2%; in [3], -5.15%; in [4], -2.95%; in test [5] it was -7.52%; in test [6], 0.185%. Besides, the Percent Effect was 6.46% in test [7]; 14.3% in test [8]; 5.94% in test [9]; 15.8% in test [10]; -4.21% in [11].
Take `COCc1ccccc1CNc1cc(N2CCCC2CO)ncn1` (stereo not given): the Percent Effect in [1] was -4.86%; in [2], 18.2%; in test [3], -4.12%; in [4] it was 3.3%; in test [5], -2.43%; in test [6] it was 1.07%. Besides, the Percent Effect was 11.7% in test [7]; 7.92% in [8]; 5.83% in test [9]; 19.5% in test [10]; -6.07% in [11].
Consider `O=C(NC1CC1)[C@H]1C[C@H]2OCC[C@H]2N(CC2CC2)C1`, for which the Percent Effect is -4.51% in [1]; -2.67% in test [2]; 3.02% in [3]; 9.5% in test [4]; -3.28% in test [5]; -55.7% in test [6]. For the same compound, the Percent Effect in test [7] is 0.513%; in [8] it was 6.42%; in test [9], -4.17%; in test [10] it was -7.5%; in test [11], 4.05%.
